According to PubChem BioAssay:
Activity calls are given as the source filed them. Unless noted, the rule behind the calls is not given here.

Experiments:
[1] = resazurin metabolic signal in HepG2 cells – cell-based, resazurin fluorescence, 24 h, PK04 Diversity Set, profiling panel (AID 1172); details: HepG2 viability, higher = more signal; note: test concentration not given here
[2] = budding yeast growth changes without added modifier – OD600, strain BY4716, 24 h, basal condition, primary screen (AID 1173); details: S. cerevisiae BY4716 growth, OD600, 24 h; higher = more signal, called active from +8 up or from −8 down
[3] = viability profiling in MM1S myeloma cells – cell-based, resazurin fluorescence, basal, 24 h, PK04 Diversity Set, profiling panel (AID 1174); details: higher = more signal, called active from +8 up or from −8 down;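 note: MM1S multiple myeloma cell line; test concentration not given here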
[4] = molecular target: Dihydroorotate dehydrogenase (quinone), mitochondrial (Plasmodium falciparum (isolate 3D7)) (UniProt Q08210); assay: inhibition of P. falciparum DHODH – biochemical, C-terminal His tag, absorbance 600 nm, primary screen (AID 1175); details: PfDHODH enzyme, DCIP absorbance 600 nm; higher = more signal, called active from +8 up or from −8 down;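 note: recombinant parasite enzyme with a five histidine tag at its C terminus; test concentration not given here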
[5] = inhibition of PAO1 biofilm formation – strain PAO1, LB-PBS medium, absorbance 600 nm, primary screen (AID 1176); note: test concentration not given here; details: P. aeruginosa PAO1 growth/biofilm, A600, 12 h; higher = more signal
[6] = growth modulation of vineyard yeast isolate – strain RM11-1a, OD600, basal, 24 h, primary screen (AID 1177);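 note: cultures grown under basal conditions with no added stressor; test concentration not given here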; details: S. cerevisiae RM11-1a growth, OD600, 24 h; higher = more signal, called active from +8 up or from −8 down
[7] = growth of efflux-deficient E. coli DRC39 – strain DRC39, OD650, 24 h, E. coli filamentation inducers, primary screen (AID 1178);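 note: growth measured as culture turbidity by optical density at 650 nm; test concentration not given here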; details: E. coli DRC39 acrAB, higher = more signal, called active from +8 up or from −8 down
[8] = growth of efflux-deficient E. coli DRC39 – strain DRC39, OD650, 48 h, E. coli filamentation inducers, primary screen (AID 1179);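 note: screen aims at cell division blockers that make cells filament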; details: E. coli DRC39 delta-acrAB growth, higher = more signal, called active from +8 up or from −8 down
[9] = viability profiling in RPMI8226 myeloma cells – cell-based, resazurin fluorescence, basal, 24 h, PK04 Diversity Set, profiling panel (AID 1180); details: higher = more signal;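 note: RPMI8826 multiple myeloma cell line at 5000 cells per well; test concentration not given here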
[10] = molecular target: E3 ubiquitin-protein ligase XIAP (Homo sapiens) (UniProt P98170); assay: small molecules binding XIAP protein – biophysical, small-molecule microarray, fluorescence 635 nm, primary screen (AID 1181); details: higher = more signal;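 note: score merges 667 nm emission and signal to noise over triplicate slides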
Chain of E3 ubiquitin-protein ligase XIAP (Homo sapiens) (P98170 whole entry, looked up): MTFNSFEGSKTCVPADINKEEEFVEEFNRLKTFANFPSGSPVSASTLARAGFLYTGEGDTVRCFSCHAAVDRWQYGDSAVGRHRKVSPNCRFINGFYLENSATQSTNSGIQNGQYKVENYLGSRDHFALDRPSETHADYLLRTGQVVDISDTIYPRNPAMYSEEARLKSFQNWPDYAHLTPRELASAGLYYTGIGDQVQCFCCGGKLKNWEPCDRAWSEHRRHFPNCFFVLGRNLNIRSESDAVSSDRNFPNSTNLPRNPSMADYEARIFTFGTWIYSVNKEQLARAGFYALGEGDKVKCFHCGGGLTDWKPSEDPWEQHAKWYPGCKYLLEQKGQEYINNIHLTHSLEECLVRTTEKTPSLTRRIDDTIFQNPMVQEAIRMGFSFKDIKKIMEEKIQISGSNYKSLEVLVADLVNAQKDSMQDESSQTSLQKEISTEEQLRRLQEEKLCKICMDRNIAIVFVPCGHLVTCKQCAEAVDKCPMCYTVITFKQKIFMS

Chain of Dihydroorotate dehydrogenase (quinone), mitochondrial (Plasmodium falciparum (isolate 3D7)) (Q08210 whole entry, looked up): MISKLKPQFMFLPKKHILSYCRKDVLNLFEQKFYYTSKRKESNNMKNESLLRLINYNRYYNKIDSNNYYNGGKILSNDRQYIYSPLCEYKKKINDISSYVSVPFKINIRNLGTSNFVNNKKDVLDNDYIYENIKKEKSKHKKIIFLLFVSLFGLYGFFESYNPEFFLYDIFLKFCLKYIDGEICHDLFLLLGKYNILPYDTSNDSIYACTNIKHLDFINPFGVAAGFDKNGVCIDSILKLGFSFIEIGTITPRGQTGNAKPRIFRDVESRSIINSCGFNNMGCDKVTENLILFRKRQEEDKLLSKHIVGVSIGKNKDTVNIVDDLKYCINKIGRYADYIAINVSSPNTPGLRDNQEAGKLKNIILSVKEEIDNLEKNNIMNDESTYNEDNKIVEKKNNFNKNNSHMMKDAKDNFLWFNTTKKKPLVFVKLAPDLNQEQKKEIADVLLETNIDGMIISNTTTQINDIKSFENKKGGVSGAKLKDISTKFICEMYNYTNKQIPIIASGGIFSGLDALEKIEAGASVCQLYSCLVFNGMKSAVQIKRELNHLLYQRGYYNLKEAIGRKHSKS

Structure (SMILES) | z-score [1] | z-score [2] | z-score [3] | composite z-score [4] | z-score [5] | z-score [6] | z-score [7] | z-score [8] | z-score [9] | composite z-score [10]
C=C(CC1([C@@H](NP(=O)(c2ccccc2)c2ccccc2)[C@H]2C[C@@H]2CCCC)CC1)c1ccccc1 | 2.02 | 1.06 (inactive) | 1.07 (inactive) | -0.424 (inactive) | 0.812 (inactive) | 0.753 (inactive) | -0.167 (inactive) | -0.821 (inactive) | 3.34 | -0.167
COc1ccc(C(O)C2C=CC3C(=O)N(Cc4ccccc4)C(=O)C3N2n2cnnc2)cc1OCc1ccccc1 (stereo not given) | -0.299 | 0.278 (inactive) | 0.708 (inactive) | -0.265 (inactive) | 1.13 (inactive) | -0.271 (inactive) | 1.31 (inactive) | -0.48 (inactive) | 0.329 | 0.035
CC1CC/C=C\[C@H]2OC34C=CCN(C(C)(C)C)C(=O)[C@H]3N(C(C)CO)C(=O)[C@@H]4C2C(=O)O1 (stereo not given in full) | 0.0366 | -0.623 (inactive) | -2.21 (inactive) | -3.09 (inactive) | -0.525 (inactive) | 0.723 (inactive) | 0.606 (inactive) | 0.771 (inactive) | -0.0501 | 0.501
CCOC(=O)C[C@H]1[C@H](OC(=O)c2ccc(C(=O)c3ccccc3)cc2)[C@@H](NC(=O)c2ccc3ccccc3n2)c2cc(OCCCO)ccc2N1C(=O)c1ccccc1 | -0.0237 | 0.854 (inactive) | -0.266 (inactive) | -0.203 (inactive) | 0.0186 (inactive) | -0.0492 (inactive) | -0.28 (inactive) | -0.211 (inactive) | -0.999 | -0.0326
COc1ccc(C#Cc2ccc3c(c2)[C@]2(C(=O)N3)[C@H](C(=O)Nc3nc4ccccc4s3)[C@H]3C(=O)O[C@H](c4ccccc4)[C@H](c4ccccc4)N3[C@@H]2c2ccc(O)cc2)cc1 | 1.2 | 0.0338 (inactive) | 0.283 (inactive) | -2.08 (inactive) | 0.145 (inactive) | 1.15 (inactive) | 0.237 (inactive) | -0.0528 (inactive) | 0.338 | 0.065
C[C@H]1C2[C@H](Cc3ccccc3)NC(=O)[C@]23C(=O)N[C@H](Cc2ccccc2)C(=O)N2CCC[C@H]2C(=O)NC/C=C\C/C=C/C3[C@@H]2O[C@]12C (stereo not given in full) | 0.696 | -1.96 (inactive) | 1.22 (inactive) | -1.51 (inactive) | 1.01 (inactive) | -0.835 (inactive) | 1.11 (inactive) | -0.0988 (inactive) | 1.19 | 0.091
